# The supplement of paper PMC7156485
# ± gives the standard deviation of the averaged measurements.
# What was measured:
# Settings in all cases: concentration: 10 µM; 24 h
# HCC1569 [1] = assay: cell number relative to DMSO (% of DMSO); higher = more cells (less growth inhibition / toxicity)
# In short: (§1)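 In 384-well plates holding 800 HCC1569 or TDF cells per well in RPMI with 10% FBS, compounds were tested at 10 µM for 24 h at 37 °C in triplicate. Fixation used 3.7% formaldehyde. Staining used a rabbit anti-H1.0 antibody with an AlexaFluor 647 secondary, plus DAPI. Each value, H1.0 nuclear intensity or cell number, is a median of replicates shown as percent of the plate control, and HCC1569 values were smoothed for positional effects.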
# TDF [2] = assay: as above
# In short: as §1
# TDF [3] = assay: H1.0 immunofluorescence intensity relative to DMSO (% of DMSO); higher = stronger H1.0 induction, active = 120 or more
# In short: as §1
# HCC1569 [4] = assay: H1.0 immunofluorescence intensity relative to DMSO (% of DMSO); higher = stronger H1.0 induction, active = 140 or more
# In short: as §1
# 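Throughout, for H1.0 immunofluorescence intensity relative to DMSO: TDF is a line of transformed human dermal fibroblasts of mesenchymal origin.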
# 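Throughout, for cell number relative to DMSO: TDF denotes transformed human dermal fibroblasts of mesenchymal origin.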
Structure (SMILES),cell number (HCC1569 [1]),cell number (TDF [2]),H1.0 immunofluorescence intensity (TDF [3]),H1.0 immunofluorescence intensity (HCC1569 [4])
CC1=C(CC(=O)O)c2cc(F)ccc2C1=Cc1ccc(S(C)(=O)=O)cc1 [Sulindac sulfone],104,117,100 (inactive),103 (inactive)
C=CCCCCCCCCCCC(=O)O [12-Tridecenoic acid],99.7,91.7,106 (inactive),98.7 (inactive)
CCCCCC(O)C=CC1C(O)CC2CC(=CCCCC(=O)O)CC21 (stereo unspecified) [Carbacyclin],103,99.1,94.8 (inactive),100 (inactive)
CCCCCC=CCC=CCC=CCCCCC(=O)O [γ-Linolenic acid (18:3 n-6)],99.3,96.9,96.6 (inactive),98.8 (inactive)
OCCN(CCO)c1nc(N2CCCCC2)c2nc(N(CCO)CCO)nc(N3CCCCC3)c2n1 [Dipyridamole],94.2 ± 1.5,104 ± 7.8,85.7 (inactive),98.9 (inactive)
Cc1oc(-c2ccccc2)nc1CCC(=O)c1ccc(CC2SC(=O)[N-]C2=O)cc1.[Na+] (stereo unspecified),103,106,96.4 (inactive),102 (inactive)
Cc1cc(C(=O)Nc2cccc(C(=O)Nc3cccc(C(F)(F)F)c3)c2)on1,100,104,99.6 (inactive),113 (inactive)
CC(C)(CO)C(O)C(=O)NCCC(=O)O (stereo unspecified) [Pantothenic acid],104,95.9,106 (inactive),98.2 (inactive)
CCCCCC=CCC=CCC=CCC=CCCCC(=O)OC(CO)CO [2-Arachidonoylglycerol],104,107,97.3 (inactive),99.5 (inactive)
